Screening data from PubChem.
Cy5 interf NS3h: counter-screen for HCV NS3 helicase inhibitors: fluorescence interference; Cy5-dT15 DNA with NS3h; actives lie on both sides; signal over control mean, under 1 quenches; fluorescence interference ratio at 100 µM; 16,000 tested, 6% active; AID 720488;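 active = compound fluorescence over control fluorescence at most 0.8, a quencher, or at least a set upper limit, an enhancer; inactive = ratio between 0.8 and the set upper limit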
HCV NS3h FP: hepatitis C NS3 helicase inhibition, primary screen | inhibition, % at 100 µM | 16,000 tested, 1.6% active | AID 687043 | NS3h Cy5-dT15 DNA binding, fluorescence polarization;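 active = inhibition above the average over every tested compound plus 3 SD, cut at about 40% in these data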
Starred values were filed as active, the others as inactive. Rows were chosen to be rich in hits. Some 7.6% of all compounds tested hit in one or more screens of this group.

SMILES	Cy5 interf NS3h	HCV NS3h FP
N#CC1=C(N)C(C#N)(C#N)C(c2ccc(Cl)cc2Cl)C2CCCC=C12 (stereo unspecified)	1.23*	0.3
COc1cccc(NC(=O)COc2ccc(C)cc2C)c1	0.785*	13.2
O=C(Nc1ccc(S(=O)(=O)N2CCCCCC2)cc1)c1ccc(F)cc1	0.86	1.7
Cc1csc(Nc2ccccc2)[n+]1CCO	1.21*	4.4
O=C1N=c2ccccc2=C1c1sc(Nc2ccc(O)cc2)nc1O	0.631*	11.1
COc1ccc(OC)c(N(CC(=O)NCCc2ccc(OC)c(OC)c2)S(=O)(=O)c2ccc(OC)c(OC)c2)c1	1.01	7.3
CC(=O)Nc1ccc(NC(=O)c2ccc(C)cc2)cc1	1.03	3.7
COc1cc(/C=c2\sc3n(c2=O)C(c2c(OC)ccc4ccccc24)C(C(C)=O)=C(C)N=3)cc(OC)c1OC (stereo unspecified)	0.993	9.1
Cc1ccc(OCC(=O)Nc2ccc(C)cc2[N+](=O)[O-])cc1	1.05	19.2
O=C(COc1ccccc1[N+](=O)[O-])Nc1ccc2oc(-c3cc(Br)ccc3Cl)nc2c1	1.2*	-18.5
COc1cc(/C=C2/SC(=NS(=O)(=O)c3ccccc3)NC2=O)c([N+](=O)[O-])cc1OC	0.958	16.4
Cc1ccc(CNC(=O)C(=O)NC(C)C)cc1	1.11	11.9
COc1ccc(/C=C2\SC(N3CCN(C(=O)CCCN4C(=O)/C(=C/c5cccs5)SC4=S)CC3)=NC2=O)cc1	1.08	3.8
COc1cc(C(=O)N2CCN(c3cccc(Cl)c3)CC2)c([N+](=O)[O-])cc1OC	0.673*	18.6
COCCNC(=O)C(=O)Nc1cc(OC)ccc1OC	0.986	-11.5
Cc1ccc(NC(=O)c2ccc(I)cc2)cc1Cl	1.15	4.5
COc1ccc(N2C(=O)/C(=C3/C(=O)N(Cc4ccccc4F)c4ccccc43)SC2=S)cc1	1.2*	7.4
CCOc1ccc(NC(=O)c2ccc(Cl)c(Cl)c2)cc1	1.03	13.0
COc1ccc(C2N(Cc3ccccc3)CCN2Cc2ccccc2)cc1OC	0.907	11.5
COc1ccc(OCCCCOc2ccc(Cl)c(C)c2)cc1	0.956	8.6
COc1ccc(CN2CCN(Cc3ccccc3OC)CC2)c(OC)c1	1.1	-8.1
Cc1cc(C)n(C(=O)CNC(=O)c2ccc(F)cc2)n1	1	8.2
COc1ccc(CN2CCN(S(C)(=O)=O)CC2)c(OC)c1	0.695*	0.3
Cc1ccc2c(-c3ccc([N+](=O)[O-])cc3)cc(=O)[nH]c2c1	0.62*	1.2
COC(=O)c1ccccc1NS(=O)(=O)c1cccs1	1	2.2
SMILES	Cy5 interf NS3h	HCV NS3h FP
Cc1cccc(C)c1NC(=O)CN(c1cccc([N+](=O)[O-])c1)S(=O)(=O)c1ccccc1	1.12	14.7
CCCCNC(=O)/C(=C/c1ccc(-c2cccc([N+](=O)[O-])c2)o1)NC(=O)c1ccc(OC)cc1	0.992	12.1
Cc1ccc(C)c(OCCCCN2CCCC2)c1C	0.722*	-0.3
O=C1CC(c2ccccc2)CC2=C1C(c1cc([N+](=O)[O-])ccc1Cl)Nc1ccccc1N2 (stereo unspecified)	1.01	2.3
O=c1oc(-c2cccc(F)c2)nc2ccc(Cc3ccc4nc(-c5cccc(F)c5)oc(=O)c4c3)cc12	0.769*	19.8
Cc1ccc(C(=O)N2CCN(c3ccc([N+](=O)[O-])cc3)CC2C)cc1 (stereo unspecified)	0.98	16.1
COc1ccc(C2=C/C(=C/c3cccs3)C(=O)O2)cc1	1.05	27.2
NS(=O)(=O)c1ccc(N=Cc2ccc[nH]2)cc1	1.06	1.0
Cc1ccc(-c2nc3ccccn3c2NC(=O)c2ccc(Cl)cc2)cc1	0.898	12.9
Cc1cc(Nc2ccccc2)n(C(=O)c2ccc([N+](=O)[O-])cc2)n1	0.74*	10.5
CC(=O)Nc1ccc(NC(=O)c2ccc(C(F)(F)F)cc2)cc1	0.765*	11.5
CCOc1ccc(NC(=O)c2ccc(Cl)c([N+](=O)[O-])c2)cc1	0.731*	17.0
COc1ccc(N(Cc2ccc(C(=O)NCc3ccccc3OC)cc2)S(=O)(=O)c2ccccc2)cc1	0.691*	20.4
O=C(C=C(O)c1cccc([N+](=O)[O-])c1)C(F)(F)F	0.913	2.6
Cc1cc(C)cc(NC(=O)c2ccc(C)c([N+](=O)[O-])c2)c1	1.01	-7.3
O=C(NN1C(=O)C2CCCCC2C1=O)c1ccccc1Cl (stereo unspecified)	0.994	3.2
O=C(Nc1ccc(Cl)cc1)c1cccc2ccccc12	0.938	7.9
O=C(/C=C/c1ccc(-c2cccc([N+](=O)[O-])c2)o1)c1cc2ccccc2o1	0.986	3.2
O=C(O)CC(C(=O)O)c1c[nH]c2ccccc12 (stereo unspecified)	1.06	-5.2
O=C1OC(c2ccccc2F)=N/C1=C\c1ccc(Br)cc1	1.08	3.6
CN(C)c1ccc(NC(=O)c2cc(Cl)ccc2Cl)cc1	0.985	44.8*
O=C(CSc1ncc(-c2ccccc2)[nH]1)Nc1ccc(F)cc1	0.782*	-2.4
CCCC(=O)Nc1ccc(N2CCOCC2)cc1	0.739*	3.1
O=C(NC(c1ccccc1)c1ccccc1)C(=O)c1c[nH]c2ccccc12	0.655*	15.2
Cc1cccc(NC(=O)c2ccccc2NC(=O)/C=C\c2ccco2)c1C	0.931	4.6
SMILES	Cy5 interf NS3h	HCV NS3h FP
CC(=O)c1cccc(N2C(=O)C3C4C=CC(C4=C(C)C)C3C2=O)c1 (stereo unspecified)	1.05	-0.7
O=C(CN1C(=O)c2ccccc2C1=O)NC(c1ccccc1)c1ccccc1	1.03	15.4
COc1ccc(C2CC(C(F)(F)F)n3nc(C(=O)Nc4ccccc4SC)c(Cl)c3N2)cc1 (stereo unspecified)	0.993	10.7
O=C(COc1ccccc1)Nc1ccncc1	1.09	0.3
Nc1nonc1C(=O)NCCNC(=O)c1cccc(Br)c1	0.705*	14.1
CCOc1cc(C2C3=C(CC(C)(C)CC3=O)NC3=C2C(=O)c2ccccc23)ccc1O (stereo unspecified)	1.2*	4.4
O=C(Nc1ccc(F)c([N+](=O)[O-])c1)c1cccc(Cl)c1Cl	0.886	1.6
C=C(C)C(=O)Oc1ccc(N2C(=O)CCC2=O)cc1	1.05	4.3
CSc1ccc(S(=O)(=O)N(CC(=O)Nc2cccc(C)c2)c2ccc(C)cc2)cc1	0.7*	22.2
COc1ccc(C2=NN(c3ccc(C=O)cc3)C(c3ccc(F)cc3)C2)cc1 (stereo unspecified)	0.942	22.7
COc1ccccc1C=C1C(=O)NC(=S)N(c2ccccc2F)C1=O	0.988	8.5
Cc1cc(Cl)ccc1OCC(=O)N1CCC(C(N)=O)CC1	0.979	2.2
Cc1cccc(NC(=O)CSC(N)=O)c1	1.06	6.9
CN1CCN(c2ccc(/C=C3\Sc4ccccc4C3=O)cc2[N+](=O)[O-])CC1	0.79*	-2.9
O=C(NCCNc1ccc([N+](=O)[O-])cc1)c1cccc(Br)c1	1.03	19.7
O=c1oc(-c2cccs2)nc2sc3c(c12)CCCCC3	0.966	-2.9
O=C(CSc1nc2ccccc2o1)c1ccc2c(c1)Cc1ccccc1-2	0.644*	1.2
CCOc1cc(C(=O)Nc2cccc(NC(C)=O)c2)cc(OCC)c1OCC	0.953	5.6
COc1cc(/C=C2/SC(=S)N(CCC(=O)NC34CC5CC(CC(C5)C3)C4)C2=O)cc(OC)c1OC	1.03	7.6
O=C(NN1C(=O)c2ccccc2C1=O)c1ccc(O)cc1	0.984	0.7
CC(C)N(C(=O)c1ccc(C(=O)Nc2ccc(Nc3ccccc3)cc2)cc1)C(C)C	0.697*	17.0
CCCN(CCC)C(=O)c1c(NC(=O)c2cccs2)sc2c1CCCCC2	0.674*	1.2
CCOc1ccc(NC(=O)c2ccc(C)c([N+](=O)[O-])c2)cc1	1.02	5.3
